According to the supplement of paper PMC10646978:
± gives the standard deviation.

Legend:
Conditions in all cases: modulator concentration 10 µM
[1] = tested on: RAW-Dual (murine macrophage reporter line); assay: NF-kB reporter (SEAP) activity fold change vs agonist alone; higher = enhanced NF-kB activity
Summary of the method: (§1)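 RAW-Dual murine macrophage reporter cells were plated at 50 000 per well in 384-well plates, pin-transferred compound to 10 μM final, and pre-incubated for 1 hour at 37 °C before a PRR agonist was added and the cells incubated overnight. NF-κB activity was read from supernatant SEAP with QUANTI-Blue at 620 nm absorbance, and IRF activity from Lucia luciferase with QUANTI-Luc by luminescence. Each signal was expressed as fold change by dividing by the mean agonist-only control on the same plate. Two replicate plates were averaged, with errors obtained by propagation.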

[2] = tested on: RAW-Dual (murine macrophage reporter line); assay: IRF reporter (Lucia luciferase) activity fold change vs agonist alone; higher = enhanced IRF activity
Summary of the method: as §1

[3] = tested on: RAW-Dual (murine macrophage reporter line); assay: viability score (confluency relative to resting cells, overnight) (fraction); higher = more viable, active = viable (0.7 or more)
Summary of the method: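 RAW-Dual macrophages in 384-well plates were incubated overnight with compound, final concentration 10 μM. Confluency images from IncuCyte were processed in IncuCyte software into two masks covering all imaged wells. The viability score is each well's confluency relative to resting cells, and a compound met the cutoff when both masks exceeded 70% of resting cells.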

[4] = agonist: CpG ODN 1826 0.5 ug/mL

SMILES	NF-kB reporter [1, 4]	NF-kB reporter ([1]; agonist: LPS 0.1 ug/mL)	NF-kB reporter ([1]; agonist: MPLA […])	IRF reporter ([2]; agonist: 3'3'-cGAMP 10 ug/mL)	IRF reporter ([2]; agonist: LPS 0.1 ug/mL)	IRF reporter ([2]; agonist: MPLA […])	viability score [3]
COc1ccc(C(NC(=O)c2ccccc2F)c2ccc(OC)cc2)cc1	1.03 ± 0.17	1.08 ± 0.093	1.01 ± 0.095	1 ± 0.032	1.21 ± 0.27	1.24 ± 0.16	1 (active)
CCCCCn1c(=O)[nH]c2cc(C(=O)N3CCN(C(=O)OCC)CC3)ccc2c1=O	1.12 ± 0.065	1.09 ± 0.068	1.02 ± 0.069	1.01 ± 0.035	1.45 ± 0.11	1.24 ± 0.14	0.974 (active)
COc1ccc(C(=O)Nc2nc(C)c(C)s2)cc1OC	0.904 ± 0.093	1.02 ± 0.056	0.994 ± 0.064	0.981 ± 0.024	1.55 ± 0.26	1.16 ± 0.27	1.01 (active)
O=C(O)C=Cc1ccc2c(c1)OCCO2	1 ± 0.077	0.902 ± 0.075	1.14 ± 0.12	1.07 ± 0.059	1.35 ± 0.2	1.47 ± 0.33	1.02 (active)
O=C(NCCOc1cccc2ccccc12)Nc1cc(F)c(F)cc1Cl	0.945 ± 0.11	1.06 ± 0.14	0.854 ± 0.053	0.886 ± 0.027	1.14 ± 0.17	0.878 ± 0.24	1.01 (active)
CCCC(CCC)C(N)=O	1.09 ± 0.093	0.95 ± 0.083	0.999 ± 0.023	1.08 ± 0.17	1.04 ± 0.12	0.983 ± 0.19	0.996 (active)
O=C(CS(=O)Cc1ccco1)NC/C=C\COc1cc(CN2CCCCC2)ccn1 (stereo not drawn)	0.989 ± 0.16	1.02 ± 0.14	0.928 ± 0.052	0.897 ± 0.043	1.24 ± 0.3	1 ± 0.24	0.997 (active)
S=c1n(CN2CCOCC2)nc(-c2ccccc2Br)n1-c1ccccc1	1.08 ± 0.19	0.947 ± 0.099	0.951 ± 0.073	0.884 ± 0.031	1.21 ± 0.12	1.22 ± 0.17	1 (active)
COc1ccccc1-c1nnc(NC(=O)c2cc(C)nn2C)o1	1.08 ± 0.11	1 ± 0.079	1.01 ± 0.08	0.945 ± 0.034	0.965 ± 0.064	0.953 ± 0.17	0.998 (active)
COC(C)(CNC(=O)c1cc2ccccc2[nH]1)c1ccccc1F (stereo not drawn)	0.825 ± 0.035	0.96 ± 0.081	1.06 ± 0.057	0.944 ± 0.063	1.01 ± 0.17	1.11 ± 0.22	0.94 (active)
CN1CC(c2ccccc2)OC1=O (stereo not drawn)	1.06 ± 0.17	0.949 ± 0.083	1.08 ± 0.093	1.07 ± 0.033	1.32 ± 0.2	1.29 ± 0.23	1 (active)
N[C@H](Cc1ccccc1)C(=O)O	0.958 ± 0.074	1.05 ± 0.052	0.958 ± 0.025	0.895 ± 0.076	0.988 ± 0.049	1.11 ± 0.14	1 (active)
CC(C)(C(=O)c1cccnc1)c1cccnc1 [Prestw-904]	1.05 ± 0.092	0.894 ± 0.073	0.939 ± 0.057	0.995 ± 0.054	0.956 ± 0.12	0.901 ± 0.23	0.997 (active)
Cn1cnc2cc(NCc3nc4ccccc4n3C)ccc21	0.818 ± 0.065	1.03 ± 0.078	1.01 ± 0.039	0.955 ± 0.17	1.03 ± 0.15	1.03 ± 0.24	1 (active)
